Assay [1] concerns the target T1, Muscle, skeletal receptor tyrosine-protein kinase (Homo sapiens) (UniProt O15146).
T1 sequence (whole entry): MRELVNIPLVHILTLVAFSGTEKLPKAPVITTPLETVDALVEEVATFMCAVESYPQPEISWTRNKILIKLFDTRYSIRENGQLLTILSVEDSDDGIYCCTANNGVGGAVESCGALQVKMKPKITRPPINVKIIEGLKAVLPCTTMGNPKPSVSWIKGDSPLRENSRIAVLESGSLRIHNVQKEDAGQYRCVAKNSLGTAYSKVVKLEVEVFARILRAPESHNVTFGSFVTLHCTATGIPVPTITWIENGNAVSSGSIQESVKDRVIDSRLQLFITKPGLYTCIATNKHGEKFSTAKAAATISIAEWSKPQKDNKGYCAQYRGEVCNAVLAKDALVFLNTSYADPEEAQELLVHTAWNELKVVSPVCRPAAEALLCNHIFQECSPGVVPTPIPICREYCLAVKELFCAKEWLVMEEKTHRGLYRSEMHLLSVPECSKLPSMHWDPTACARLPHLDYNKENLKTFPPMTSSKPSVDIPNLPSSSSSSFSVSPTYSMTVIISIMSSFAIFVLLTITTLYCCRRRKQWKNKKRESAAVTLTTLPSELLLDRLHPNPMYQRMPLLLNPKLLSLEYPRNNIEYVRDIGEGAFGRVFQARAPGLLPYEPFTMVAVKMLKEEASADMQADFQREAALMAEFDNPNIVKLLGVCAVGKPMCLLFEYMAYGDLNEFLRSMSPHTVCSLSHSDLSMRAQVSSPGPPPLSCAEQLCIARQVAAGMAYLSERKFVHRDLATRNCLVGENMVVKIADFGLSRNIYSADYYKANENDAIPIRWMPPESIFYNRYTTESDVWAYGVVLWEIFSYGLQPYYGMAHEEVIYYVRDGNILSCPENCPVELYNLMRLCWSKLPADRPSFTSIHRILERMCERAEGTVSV
Conditions: at 1 µM.

The target of assay [2] is T1, Muscle, skeletal receptor tyrosine-protein kinase (Homo sapiens). Conditions: at 10 µM.
Assay [3] concerns the target T2, Serine/threonine-protein kinase Nek11 (Homo sapiens) (UniProt Q8NG66).
T2 sequence (whole entry): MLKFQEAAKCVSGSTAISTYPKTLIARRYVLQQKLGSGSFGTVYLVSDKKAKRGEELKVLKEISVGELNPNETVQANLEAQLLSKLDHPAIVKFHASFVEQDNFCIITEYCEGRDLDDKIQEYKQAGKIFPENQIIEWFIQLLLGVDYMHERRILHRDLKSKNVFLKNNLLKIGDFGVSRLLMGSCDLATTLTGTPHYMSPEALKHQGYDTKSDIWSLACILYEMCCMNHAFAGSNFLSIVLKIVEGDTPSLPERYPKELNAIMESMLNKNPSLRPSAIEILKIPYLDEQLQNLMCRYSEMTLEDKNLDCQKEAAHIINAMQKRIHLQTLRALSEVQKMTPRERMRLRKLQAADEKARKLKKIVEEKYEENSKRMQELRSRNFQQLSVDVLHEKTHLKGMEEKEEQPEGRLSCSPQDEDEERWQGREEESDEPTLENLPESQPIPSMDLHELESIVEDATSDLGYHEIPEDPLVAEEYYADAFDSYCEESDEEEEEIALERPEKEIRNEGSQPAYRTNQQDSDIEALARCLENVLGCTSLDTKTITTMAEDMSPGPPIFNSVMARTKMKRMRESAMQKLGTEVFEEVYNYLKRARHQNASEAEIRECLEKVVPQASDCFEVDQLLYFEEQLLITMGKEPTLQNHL
Conditions: at 1 µM.

Assay [4] deals with T2, Serine/threonine-protein kinase Nek11 (Homo sapiens). Conditions: at 10 µM.
Assay [5] has as its target T3, Serine/threonine-protein kinase Nek2 (Homo sapiens) (UniProt P51955).
T3 sequence (whole entry): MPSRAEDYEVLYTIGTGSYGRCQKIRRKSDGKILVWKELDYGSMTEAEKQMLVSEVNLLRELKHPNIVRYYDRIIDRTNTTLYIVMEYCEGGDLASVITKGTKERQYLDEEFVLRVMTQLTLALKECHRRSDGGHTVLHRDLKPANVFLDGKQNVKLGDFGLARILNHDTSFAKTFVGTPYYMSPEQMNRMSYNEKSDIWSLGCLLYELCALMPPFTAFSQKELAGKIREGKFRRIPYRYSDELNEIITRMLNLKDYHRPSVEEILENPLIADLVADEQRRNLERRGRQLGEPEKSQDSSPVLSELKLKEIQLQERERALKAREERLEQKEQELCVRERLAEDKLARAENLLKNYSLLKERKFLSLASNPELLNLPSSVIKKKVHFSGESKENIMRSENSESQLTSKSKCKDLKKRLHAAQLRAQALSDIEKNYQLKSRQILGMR
Conditions: at 1 µM.

Assay [6] addresses T3, Serine/threonine-protein kinase Nek2 (Homo sapiens). Conditions: at 10 µM.
Assay [7] has as its target T4, Serine/threonine-protein kinase Nek3 (Homo sapiens) (UniProt P51956).
T4 sequence (whole entry): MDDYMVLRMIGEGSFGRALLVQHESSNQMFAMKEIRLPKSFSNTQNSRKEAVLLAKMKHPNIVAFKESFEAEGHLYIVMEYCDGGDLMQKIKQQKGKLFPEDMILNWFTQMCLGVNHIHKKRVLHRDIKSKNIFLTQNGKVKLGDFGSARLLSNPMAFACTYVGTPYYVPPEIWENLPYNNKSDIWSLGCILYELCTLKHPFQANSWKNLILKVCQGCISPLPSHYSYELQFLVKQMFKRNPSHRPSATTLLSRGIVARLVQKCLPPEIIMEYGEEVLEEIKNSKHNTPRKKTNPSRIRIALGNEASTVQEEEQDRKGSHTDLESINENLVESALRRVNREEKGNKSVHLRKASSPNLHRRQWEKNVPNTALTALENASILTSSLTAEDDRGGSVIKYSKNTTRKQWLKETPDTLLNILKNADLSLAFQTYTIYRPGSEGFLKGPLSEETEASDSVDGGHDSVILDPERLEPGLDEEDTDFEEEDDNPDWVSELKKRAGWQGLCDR
Conditions: at 1 µM.

Assay [8] addresses T4, Serine/threonine-protein kinase Nek3 (Homo sapiens). Conditions: at 10 µM.
The target of assay [9] is Serine/threonine-protein kinase tousled-like 2 (Homo sapiens) (UniProt Q86UE8). Conditions: at 1 µM.
Sequence of Serine/threonine-protein kinase tousled-like 2 (Homo sapiens) (Q86UE8 whole entry, looked up): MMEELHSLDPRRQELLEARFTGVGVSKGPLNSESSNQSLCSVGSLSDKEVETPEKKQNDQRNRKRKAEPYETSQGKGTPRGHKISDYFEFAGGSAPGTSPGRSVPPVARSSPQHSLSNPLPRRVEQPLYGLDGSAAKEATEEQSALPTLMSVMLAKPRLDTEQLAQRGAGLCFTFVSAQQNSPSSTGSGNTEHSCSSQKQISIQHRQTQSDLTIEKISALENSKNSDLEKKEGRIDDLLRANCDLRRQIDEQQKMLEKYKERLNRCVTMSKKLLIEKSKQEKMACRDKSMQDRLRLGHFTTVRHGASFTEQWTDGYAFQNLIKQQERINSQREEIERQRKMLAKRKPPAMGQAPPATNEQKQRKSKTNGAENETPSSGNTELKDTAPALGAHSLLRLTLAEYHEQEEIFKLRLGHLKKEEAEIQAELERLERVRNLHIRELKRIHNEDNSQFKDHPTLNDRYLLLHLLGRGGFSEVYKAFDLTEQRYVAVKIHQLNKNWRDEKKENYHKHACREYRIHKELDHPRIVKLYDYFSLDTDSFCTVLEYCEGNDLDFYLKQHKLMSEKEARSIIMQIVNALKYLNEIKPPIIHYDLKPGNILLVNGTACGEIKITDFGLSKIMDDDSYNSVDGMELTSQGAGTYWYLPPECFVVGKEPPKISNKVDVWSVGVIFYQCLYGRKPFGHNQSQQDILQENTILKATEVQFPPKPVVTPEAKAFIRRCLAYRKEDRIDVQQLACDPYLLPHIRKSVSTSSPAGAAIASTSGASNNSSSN
The target is the same in assay [10]. Conditions: at 10 µM.
Assay [11] has as its target T5, Testis-specific serine/threonine-protein kinase 1 (Homo sapiens) (UniProt Q9BXA7).
T5 sequence (whole entry): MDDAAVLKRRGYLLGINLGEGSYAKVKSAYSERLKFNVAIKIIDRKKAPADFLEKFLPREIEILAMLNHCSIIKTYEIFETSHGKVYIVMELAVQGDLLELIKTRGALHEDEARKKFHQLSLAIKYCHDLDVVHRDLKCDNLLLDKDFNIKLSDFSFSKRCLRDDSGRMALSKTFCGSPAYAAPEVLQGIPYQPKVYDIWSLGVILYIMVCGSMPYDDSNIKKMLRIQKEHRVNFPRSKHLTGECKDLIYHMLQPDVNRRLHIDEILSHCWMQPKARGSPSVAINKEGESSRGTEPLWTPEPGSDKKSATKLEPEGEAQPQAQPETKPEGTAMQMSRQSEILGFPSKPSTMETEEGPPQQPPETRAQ
Conditions: at 1 µM.

Assay [12] deals with T5, Testis-specific serine/threonine-protein kinase 1 (Homo sapiens). Conditions: at 10 µM.
Assay [13] addresses T6, Testis-specific serine/threonine-protein kinase 2 (Homo sapiens) (UniProt Q96PF2).
T6 sequence (whole entry): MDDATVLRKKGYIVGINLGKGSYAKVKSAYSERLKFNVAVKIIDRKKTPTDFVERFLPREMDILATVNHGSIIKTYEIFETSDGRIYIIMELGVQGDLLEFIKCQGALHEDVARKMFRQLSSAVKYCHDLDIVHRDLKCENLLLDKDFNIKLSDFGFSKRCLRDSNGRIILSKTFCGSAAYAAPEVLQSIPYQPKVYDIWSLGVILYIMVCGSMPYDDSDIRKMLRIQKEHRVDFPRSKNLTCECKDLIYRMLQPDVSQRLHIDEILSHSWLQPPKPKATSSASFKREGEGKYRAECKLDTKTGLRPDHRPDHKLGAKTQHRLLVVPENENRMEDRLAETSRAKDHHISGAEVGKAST
Conditions: at 10 µM.

The target of assay [14] is T7, Tyrosine-protein kinase Tec (Homo sapiens) (UniProt P42680).
T7 sequence (whole entry): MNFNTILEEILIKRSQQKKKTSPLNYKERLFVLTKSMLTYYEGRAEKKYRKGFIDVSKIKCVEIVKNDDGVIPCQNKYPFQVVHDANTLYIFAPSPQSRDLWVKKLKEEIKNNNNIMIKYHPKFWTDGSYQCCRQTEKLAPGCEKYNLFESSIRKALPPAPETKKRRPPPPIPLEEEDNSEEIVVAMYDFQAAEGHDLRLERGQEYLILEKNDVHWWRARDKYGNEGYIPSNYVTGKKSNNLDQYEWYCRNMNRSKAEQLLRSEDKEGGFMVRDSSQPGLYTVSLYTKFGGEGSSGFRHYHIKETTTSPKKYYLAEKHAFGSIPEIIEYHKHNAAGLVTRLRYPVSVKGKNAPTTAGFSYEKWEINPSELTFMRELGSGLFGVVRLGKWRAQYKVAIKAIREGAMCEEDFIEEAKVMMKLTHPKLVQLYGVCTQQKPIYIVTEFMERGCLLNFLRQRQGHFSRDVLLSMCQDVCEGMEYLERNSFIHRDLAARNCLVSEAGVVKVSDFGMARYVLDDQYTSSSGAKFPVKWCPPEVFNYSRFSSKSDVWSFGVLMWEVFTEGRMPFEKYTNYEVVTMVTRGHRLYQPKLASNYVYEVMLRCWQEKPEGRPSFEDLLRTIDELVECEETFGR
Conditions: at 1 µM.

For assay [15], the target named is T7, Tyrosine-protein kinase Tec (Homo sapiens). Conditions: at 10 µM.
Assay [16] has as its target Angiopoietin-1 receptor (Homo sapiens) (UniProt Q02763). Conditions: at 1 µM.
For assay [17] the target is unchanged. Conditions: at 10 µM.
Assay [18] has as its target High affinity nerve growth factor receptor (Homo sapiens) (UniProt P04629). Conditions: at 1 µM.
The target is the same in assay [19]. Conditions: at 10 µM.
Assay [20] deals with BDNF/NT-3 growth factors receptor (Homo sapiens) (UniProt Q16620). Conditions: at 1 µM.
Sequence of BDNF/NT-3 growth factors receptor (Homo sapiens) (Q16620 32-822 limits assumed): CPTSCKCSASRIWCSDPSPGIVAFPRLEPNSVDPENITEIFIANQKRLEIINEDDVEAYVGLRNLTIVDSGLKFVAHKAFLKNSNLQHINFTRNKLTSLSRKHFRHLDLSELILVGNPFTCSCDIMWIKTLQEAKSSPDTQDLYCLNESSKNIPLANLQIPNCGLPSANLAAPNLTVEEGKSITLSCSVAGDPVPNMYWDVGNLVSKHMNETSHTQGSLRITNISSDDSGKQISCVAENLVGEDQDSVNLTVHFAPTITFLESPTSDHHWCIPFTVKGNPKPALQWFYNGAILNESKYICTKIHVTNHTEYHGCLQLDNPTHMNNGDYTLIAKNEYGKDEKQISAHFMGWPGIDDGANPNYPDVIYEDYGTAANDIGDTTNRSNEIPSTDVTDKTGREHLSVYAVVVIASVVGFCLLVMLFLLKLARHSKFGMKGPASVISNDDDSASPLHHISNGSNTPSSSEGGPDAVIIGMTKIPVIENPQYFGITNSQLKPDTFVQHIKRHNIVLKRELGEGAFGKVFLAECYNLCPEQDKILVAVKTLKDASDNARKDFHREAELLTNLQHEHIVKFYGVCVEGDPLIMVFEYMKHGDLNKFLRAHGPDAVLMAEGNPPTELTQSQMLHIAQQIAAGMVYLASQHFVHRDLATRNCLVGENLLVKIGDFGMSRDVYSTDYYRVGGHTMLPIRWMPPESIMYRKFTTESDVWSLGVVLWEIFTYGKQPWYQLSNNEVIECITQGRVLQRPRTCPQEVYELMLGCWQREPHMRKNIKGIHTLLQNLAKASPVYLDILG

4 molecules from ChEMBL document CHEMBL2218924, “A broad activity screen in support of a chemogenomic map for kinase signalling research and drug discovery” (Biochem J, 2013) can be followed below.

For orientation: residual activity means the signal under treatment as a percentage of the control signal.

Sequence of Angiopoietin-1 receptor (Homo sapiens) (Q02763 whole entry): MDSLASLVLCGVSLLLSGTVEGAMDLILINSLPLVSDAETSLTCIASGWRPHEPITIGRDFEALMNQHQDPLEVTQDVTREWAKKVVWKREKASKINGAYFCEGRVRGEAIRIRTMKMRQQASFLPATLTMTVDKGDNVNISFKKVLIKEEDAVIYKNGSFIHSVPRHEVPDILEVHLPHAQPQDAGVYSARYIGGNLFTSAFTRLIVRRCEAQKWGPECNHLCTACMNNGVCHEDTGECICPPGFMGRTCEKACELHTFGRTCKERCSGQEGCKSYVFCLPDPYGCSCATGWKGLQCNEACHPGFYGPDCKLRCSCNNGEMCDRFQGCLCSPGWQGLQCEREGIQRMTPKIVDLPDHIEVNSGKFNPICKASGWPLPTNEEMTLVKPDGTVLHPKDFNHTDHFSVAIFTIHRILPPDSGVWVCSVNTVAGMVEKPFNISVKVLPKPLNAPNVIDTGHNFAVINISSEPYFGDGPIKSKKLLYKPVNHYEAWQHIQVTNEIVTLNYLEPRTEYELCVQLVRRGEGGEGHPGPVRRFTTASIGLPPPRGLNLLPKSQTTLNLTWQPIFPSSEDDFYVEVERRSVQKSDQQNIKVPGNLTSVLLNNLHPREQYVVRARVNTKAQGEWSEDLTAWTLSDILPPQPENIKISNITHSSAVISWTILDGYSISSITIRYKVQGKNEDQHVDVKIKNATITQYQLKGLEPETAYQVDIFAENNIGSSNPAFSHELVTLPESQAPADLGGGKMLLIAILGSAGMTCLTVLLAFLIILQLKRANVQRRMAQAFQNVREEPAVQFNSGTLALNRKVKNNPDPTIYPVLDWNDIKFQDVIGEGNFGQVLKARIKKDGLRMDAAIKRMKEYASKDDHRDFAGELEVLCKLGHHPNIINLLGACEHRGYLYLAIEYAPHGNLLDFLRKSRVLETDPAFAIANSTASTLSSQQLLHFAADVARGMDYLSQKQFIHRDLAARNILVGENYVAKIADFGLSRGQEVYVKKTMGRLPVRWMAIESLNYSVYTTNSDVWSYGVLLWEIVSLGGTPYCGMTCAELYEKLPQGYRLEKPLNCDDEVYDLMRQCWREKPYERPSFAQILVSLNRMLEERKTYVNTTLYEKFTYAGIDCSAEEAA
Sequence of High affinity nerve growth factor receptor (Homo sapiens) (P04629 33-796 limits assumed): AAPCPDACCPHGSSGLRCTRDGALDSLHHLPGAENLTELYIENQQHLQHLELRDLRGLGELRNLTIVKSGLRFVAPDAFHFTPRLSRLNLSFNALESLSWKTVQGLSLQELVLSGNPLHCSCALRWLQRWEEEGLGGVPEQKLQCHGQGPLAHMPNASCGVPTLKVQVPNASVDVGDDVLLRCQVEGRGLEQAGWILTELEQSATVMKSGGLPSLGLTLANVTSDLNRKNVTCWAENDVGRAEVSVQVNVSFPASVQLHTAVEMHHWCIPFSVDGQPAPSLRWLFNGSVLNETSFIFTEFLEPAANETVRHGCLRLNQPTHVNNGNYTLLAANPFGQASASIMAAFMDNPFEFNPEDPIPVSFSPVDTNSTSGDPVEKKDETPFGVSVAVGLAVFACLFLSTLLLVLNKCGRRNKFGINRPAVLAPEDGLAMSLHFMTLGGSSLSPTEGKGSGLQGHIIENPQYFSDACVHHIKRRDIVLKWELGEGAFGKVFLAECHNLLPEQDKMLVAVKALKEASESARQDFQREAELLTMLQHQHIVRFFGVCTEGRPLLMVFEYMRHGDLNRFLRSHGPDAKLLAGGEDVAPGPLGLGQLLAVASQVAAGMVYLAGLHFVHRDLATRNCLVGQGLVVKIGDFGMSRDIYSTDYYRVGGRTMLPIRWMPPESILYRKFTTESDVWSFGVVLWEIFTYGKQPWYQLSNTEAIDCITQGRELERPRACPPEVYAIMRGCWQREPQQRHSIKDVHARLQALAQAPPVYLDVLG

For the molecule `N#C/C(=C(\N)Sc1ccc(N)cc1)c1ccccc1C(F)(F)F`, the residual activity in assay [1] turned out to be 86%; in assay [2] it was 84%; in assay [3] it was 64%; in assay [4] it was 68%; in [5] it was 93%; in [6], 91%. Besides, the residual activity is 75% in assay [7]; 103% in assay [8]; 98% in assay [9]; 93% in assay [10]; 99% in assay [11]; 82% in assay [12]. Also, the residual activity in assay [13] was determined as 67%; in assay [14], 93%; in assay [15] it was 63%; in [16], 111%; in [17] it was 87%; in [18], 90%. In addition, the figures for the residual activity in [19] and in assay [20] were 85% and 78%, respectively.

`Cc1cc2ncc(-c3ccccc3)nc2cc1C`: the residual activity in assay [1] stood at 101%; in assay [2], 75%; in [3], 97%; in [4], 93%; in [5], 92%; in assay [6] it was 105%. For the same molecule, the residual activity is 93% in assay [8]; 103% in assay [9]; 99% in [10]; 101% in assay [11]; 97% in [12]; 91% in assay [13]. Further, the residual activity in [14] was 90%; in [15] it was 71%; in assay [16] it was 98%; in assay [17], 89%; in [18], 106%; in [19], 81%. For the same molecule, the residual activity in [20] is 94%.

For `COc1cc2ncc(-c3ccccc3)nc2cc1OC`, the residual activity in [3] came to 87%; in assay [5] it was 94%; in [6], 100%; in assay [7], 125%; in assay [8], 85%; in [12], 92%. In addition, the residual activity in [13] was 84%; in assay [14], 96%; in [15], 63%; in assay [17], 80%; in assay [18] it was 39%; in assay [19], -1%. In addition, the residual activity in assay [20] was 54%.

`CCC(=O)Nc1ccc2ncnc(Nc3cccc(Br)c3)c2c1`: the residual activity in [1] came to 96%; in assay [2], 84%; in assay [3], 84%; in assay [4], 92%; in assay [5] it was 73%; in [6], 99%. In addition, the residual activity in [7] came to 109%; in [8] it was 98%; in [9], 103%; in [10], 92%; in assay [11] it was 93%; in assay [12], 90%. Also, the residual activity in assay [13] is 102%; in assay [14], 86%; in assay [15], 90%; in assay [16], 81%; in assay [17] it was 70%; in assay [18], 97%. The residual activity was found to be 96% in assay [19] and 77% in assay [20].
